Laboratory results as given in the supplement of paper PMC12350171.
Where a name gives a salt, the structure may show the parent alone. Values without a mark were called inactive.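 How the source made its calls: active = AUC significantly below DMSO controls by Student t-fit with adjusted P under 0.01; inactive = not significantly reduced.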

What follows are molecules tested on Haemophilus parainfluenzae (assay: growth AUC normalised to DMSO control (fraction of control); higher = less growth inhibition, active = hit call of the paper). Details: 20 µM.
Procedure, shortened: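 For the AUC endpoint, growth curves were integrated by the trapezoidal rule up to the exponential-to-stationary transition and normalised to DMSO controls on the same plate. The curves came from OD578 readings taken hourly for 24 h, in three biological replicates. Pathogens had been passaged anaerobically twice and inoculated at an OD578 of 0.01 into pre-reduced mGAM plates carrying 20 μM compound and 1% DMSO, sealed with breathable membranes. Medium for Haemophilus parainfluenzae also contained hemin and NAD.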

`CCCC(=O)Nc1ccc(OCC(O)CNC(C)C)c(C(C)=O)c1` (centres undefined) [Acebutolol hydrochloride] was tested. Which “growth AUC normalised to DMSO control” value did it give?
Its value is 1.03.

How did the “growth AUC normalised to DMSO control” value turn out when `Cc1c(-c2ccccc2)oc2c(C(=O)OCCN3CCCCC3)cccc2c1=O` [Flavoxate hydrochloride] was run?
Its value is 1.2.

Which “growth AUC normalised to DMSO control” value does the source give for `O=C(O)c1cccnc1Nc1cccc(C(F)(F)F)c1` [Niflumic acid] here?
The value was 1.02.

For `C#C[C@]1(O)CC[C@H]2[C@@H]3CCC4=CC(=O)CC[C@@H]4[C@H]3CC[C@@]21C` [Norethindrone], which “growth AUC normalised to DMSO control” value is on record?
Its value is 0.989.

With `C[C@H]1O[C@@H](O[C@H]2[C@@H](O)C[C@H](O[C@H]3[C@@H](O)C[C@H](O[C@H]4CC[C@@]5(C)[C@H](CC[C@@H]6[C@@H]5C[C@@H](O)[C@]5(C)[C@@H](C7=CC(=O)OC7)CC[C@]65O)C4)O[C@@H]3C)O[C@@H]2C)C[C@H](O)[C@@H]1O` [Digoxin] as the molecule, how does the “growth AUC normalised to DMSO control” value read?
Its value is 0.979.

`c1ccc(CC2=NCCN2)cc1` [Tolazoline hydrochloride] was tested. Which “growth AUC normalised to DMSO control” value did it give?
Its value is 1.03.

For `CC(=O)O[C@]1(C(C)=O)CC[C@H]2[C@@H]3C=C(Cl)C4=CC(=O)CC[C@]4(C)[C@H]3CC[C@@]21C` [Chlormadinone acetate], which “growth AUC normalised to DMSO control” value is on record?
The value was 1.01.

For `CCC(=O)O[C@]1(C(=O)CCl)[C@@H](C)C[C@H]2[C@@H]3CCC4=CC(=O)C=C[C@]4(C)[C@@]3(F)[C@@H](O)C[C@@]21C` [Clobetasol propionate], which “growth AUC normalised to DMSO control” value is on record?
The value was 1.47.

With `O=C(Nc1cccc2c(=O)cc(-c3nnn[nH]3)oc12)c1ccc(OCCCCc2ccccc2)cc1` [Pranlukast] as the molecule, how does the “growth AUC normalised to DMSO control” value read?
The value was 0.996.

How did the “growth AUC normalised to DMSO control” value turn out when `C[C@]12CC[C@@H]3c4ccc(O)cc4CC[C@H]3[C@@H]1CC[C@@H]2O` [Estradiol-17 beta] was run?
Its value is 1.

For `C=C(CC)C(=O)c1ccc(OCC(=O)O)c(Cl)c1Cl` [Ethacrynic acid], which “growth AUC normalised to DMSO control” value is on record?
The value was 1.02.

How did the “growth AUC normalised to DMSO control” value turn out when `CCCCNc1ccc(C(=O)OCCN(C)C)cc1` [Tetracaine hydrochloride] was run?
Its value is 1.16.

How did the “growth AUC normalised to DMSO control” value turn out when `COc1ccc2c(c1)C(=O)N(CCc1ccc(S(=O)(=O)NC(=O)NC3CCCCC3)cc1)C(=O)C2(C)C` [Gliquidone] was run?
The value was 0.998.

`CCCCC(CC)CNC(=N)NC(=N)NCCCCCCNC(=N)NC(=N)NCC(CC)CCCC` (centres undefined) [Alexidine dihydrochloride] was tested. Which “growth AUC normalised to DMSO control” value did it give?
The value was 0.861.

`C#CCN(C)Cc1ccccc1` [Pargyline hydrochloride] was tested. Which “growth AUC normalised to DMSO control” value did it give?
The value was 0.979.

How did the “growth AUC normalised to DMSO control” value turn out when `C#C[C@]1(O)CC[C@H]2[C@@H]3CCC4=CC(=O)CC[C@@H]4[C@H]3CC[C@@]21CC` [(D-) Norgestrel] was run?
The value was 0.969.

Which “growth AUC normalised to DMSO control” value does the source give for `C/C(=C(\CCOP(=O)(O)O)SC(=O)c1ccccc1)N(C=O)Cc1cnc(C)nc1N` [Benfotiamine] here?
Its value is 0.999.

`CCc1oc2ccccc2c1C(=O)c1cc(Br)c(O)c(Br)c1` [Benzbromarone] was tested. Which “growth AUC normalised to DMSO control” value did it give?
The value was 0.987.

How did the “growth AUC normalised to DMSO control” value turn out when `O=C(O)c1cn(-c2ccc(F)cc2)c2cc(N3CCNCC3)c(F)cc2c1=O` [Sarafloxacin] was run?
The value was 0.0521 (active).

How did the “growth AUC normalised to DMSO control” value turn out when `COc1c2occc2c(OC)c2c(=O)cc(C)oc12` [Khellin] was run?
The value was 0.993.

How did the “growth AUC normalised to DMSO control” value turn out when `NS(=O)(=O)c1cc2c(cc1Cl)NC(CC1CCCC1)NS2(=O)=O` (centres undefined) [Cyclopenthiazide] was run?
Its value is 0.982.

`CC(COc1ccccc1)NC(C)C(O)c1ccc(O)cc1` (centres undefined) [Isoxsuprine hydrochloride] was tested. Which “growth AUC normalised to DMSO control” value did it give?
The value was 0.939.

With `Cc1ccccc1C(OCCN(C)C)c1ccccc1` (centres undefined) [Orphenadrine hydrochloride] as the molecule, how does the “growth AUC normalised to DMSO control” value read?
Its value is 0.954.

Which “growth AUC normalised to DMSO control” value does the source give for `NC[C@H]1O[C@H](O[C@H]2[C@H](O)[C@@H](O[C@H]3O[C@H](CO)[C@@H](O)[C@H](N)[C@H]3O)[C@H](N)C[C@@H]2N)[C@H](N)C[C@@H]1O` [Tobramycin] here?
The value was 0.0457 (active).

With `Cc1ccc(S(=O)(=O)NC(=O)NN2CC3CCCC3C2)cc1` (centres undefined) [Gliclazide] as the molecule, how does the “growth AUC normalised to DMSO control” value read?
Its value is 0.996.

Which “growth AUC normalised to DMSO control” value does the source give for `OCCOCCN1CCN(C2=Nc3ccccc3Sc3ccccc32)CC1` [Quetiapine hemifumarate] here?
Its value is 0.997.

`CC(=O)O[C@H]1C(=O)[C@@]2(C)[C@H]([C@H](OC(=O)c3ccccc3)[C@]3(O)C[C@H](OC(=O)[C@H](O)[C@@H](NC(=O)c4ccccc4)c4ccccc4)C(C)=C1C3(C)C)[C@]1(OC(C)=O)CO[C@@H]1C[C@@H]2O` [Paclitaxel] was tested. Which “growth AUC normalised to DMSO control” value did it give?
The value was 1.08.

Which “growth AUC normalised to DMSO control” value does the source give for `CCCCC(C)(O)C/C=C/[C@H]1[C@H](O)CC(=O)[C@@H]1CCCCCCC(=O)OC` (mixture of isomers) [Misoprostol] here?
Its value is 1.02.

`CC(C)(C)NC[C@H](O)COc1cccc2c1CCCC2=O` [(-) Levobunolol hydrochloride] was tested. Which “growth AUC normalised to DMSO control” value did it give?
Its value is 0.989.

Which “growth AUC normalised to DMSO control” value does the source give for `CCN(CC)CCCC(C)Nc1ccnc2cc(Cl)ccc12` (centres undefined) [Chloroquine diphosphate] here?
The value was 1.01.

With `O=P(O)(O)C(Cl)(Cl)P(=O)(O)O` [Clodronate disodium] as the molecule, how does the “growth AUC normalised to DMSO control” value read?
Its value is 0.965.

Which “growth AUC normalised to DMSO control” value does the source give for `CC(C)COCC(CN(Cc1ccccc1)c1ccccc1)N1CCCC1` (centres undefined) [Bepridil hydrochloride] here?
The value was 0.771.

`CC(C)(C)C(=O)OCOC(=O)[C@@H]1N2C(=O)[C@@H](/N=C/N3CCCCCC3)[C@H]2SC1(C)C` [Pivmecillinam hydrochloride] was tested. Which “growth AUC normalised to DMSO control” value did it give?
The value was 0.825.

With `CC(=O)N[C@@H](CS)C(=O)O` [Acetylcysteine] as the molecule, how does the “growth AUC normalised to DMSO control” value read?
The value was 1.07.

Which “growth AUC normalised to DMSO control” value does the source give for `NC(=O)N1c2ccccc2C=Cc2ccccc21` [Carbamazepine] here?
The value was 0.989.

Which “growth AUC normalised to DMSO control” value does the source give for `CCN(CC)CCNC(=O)c1cc(Cl)c(N)cc1OC` [Metoclopramide monohydrochloride] here?
The value was 0.991.

`CC(=O)OCC(=O)[C@@]1(O)CC[C@H]2[C@@H]3CCC4=CC(=O)CC[C@]4(C)[C@H]3[C@@H](O)C[C@@]21C` [Cortisol acetate] was tested. Which “growth AUC normalised to DMSO control” value did it give?
Its value is 1.02.

`CCOc1cc(CC(=O)N[C@@H](CC(C)C)c2ccccc2N2CCCCC2)ccc1C(=O)O` [Repaglinide] was tested. Which “growth AUC normalised to DMSO control” value did it give?
The value was 1.08.

`Cc1cccc(N(C)C(=S)Oc2ccc3ccccc3c2)c1` [Tolnaftate] was tested. Which “growth AUC normalised to DMSO control” value did it give?
Its value is 1.
